Screening data: PubChem, National Center for Advancing Translational Sciences (NCATS)
GLS inh – qHTS for Inhibitors of Glutaminase (GLS). Glutaminase kidney isoform, mitochondrial (Homo sapiens), O94925. GLS enzymatic activity, qHTS titration. Potency, µM (top dose mostly 45.5 µM), for the others: at the highest dose activity change, negative = inhibition, most hits filed as inhibitors. hit rate 0.21% among 410,000. AID 624170, 2012
Target sequence (O94925 whole entry, looked up, canonical isoform): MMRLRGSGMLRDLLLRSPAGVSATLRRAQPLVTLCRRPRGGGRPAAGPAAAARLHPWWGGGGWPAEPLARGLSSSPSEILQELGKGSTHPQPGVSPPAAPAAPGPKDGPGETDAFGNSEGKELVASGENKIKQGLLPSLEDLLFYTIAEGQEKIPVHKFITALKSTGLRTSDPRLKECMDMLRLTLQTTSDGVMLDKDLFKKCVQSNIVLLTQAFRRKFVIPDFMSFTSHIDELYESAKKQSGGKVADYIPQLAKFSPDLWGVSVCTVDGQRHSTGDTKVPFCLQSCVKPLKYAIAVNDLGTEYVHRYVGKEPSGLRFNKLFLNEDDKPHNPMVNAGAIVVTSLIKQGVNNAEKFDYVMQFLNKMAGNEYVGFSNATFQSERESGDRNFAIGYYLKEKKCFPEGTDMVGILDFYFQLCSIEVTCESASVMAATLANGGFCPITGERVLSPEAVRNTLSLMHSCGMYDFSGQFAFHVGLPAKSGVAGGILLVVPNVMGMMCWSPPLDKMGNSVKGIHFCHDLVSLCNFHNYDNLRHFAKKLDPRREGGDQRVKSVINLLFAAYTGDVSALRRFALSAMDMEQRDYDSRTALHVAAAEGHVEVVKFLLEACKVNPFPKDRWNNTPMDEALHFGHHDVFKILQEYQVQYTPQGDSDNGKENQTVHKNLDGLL
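Coupled fluorescence readout: glutamate oxidase/HRP/Amplex Red detect glutamate formed by hKGA from L-glutamine (1 mM solution added). Buffer 45 mM KH2PO4 pH 8.2, 0.02% Tween-20; reads at t0 and 30 min RT.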
Chronic BCR inh – qHTS Assay to Find Inhibitors of Chronic Active B-Cell Receptor Signaling. hit rate 0.05% among 340,000. ABC-DLBCL IkBa-CBG/CBR reporter, luminescence ratio, 4 h. AID 493014, 2011. Potency, µM (top dose mostly 46.1 µM), for the others: at the top dose activity change, negative = inhibition, hits mostly inhibitors; active means well fitted inhibition curve with a large enough effect in the signal ratio, with a control signal flat, not every such curve was filed as active; inconclusive means small, poorly fitted or top-dose-only effect, or effect the other way, or a change in a side signal; the % refers to the signal ratio;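 further: plate controls were basal doxycycline-induced cells for no effect and cells given 10 µM MG132 for full effect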
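TMD8 ABC-DLBCL cells carrying doxycycline-inducible green luciferase fused to IkappaBalpha plus unfused red luciferase were exposed to compounds (up to 46 uM) for 4 hrs at 37C. Activity came from the overlap-corrected green/red luminescence ratio.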
MBNL1 CUG block – qHTS Assay for Inhibitors of MBNL1-poly(CUG) RNA binding. Potency, µM (doses to about 57.5 µM), inactives show at the top dose activity change, negative = inhibition, usual class: inhibitors. TR-FRET MBNL1-His/biotin-(CUG)12 binding, 665/545 ratio. Muscleblind-like protein 1 (Homo sapiens), Q9NR56. AID 2675, 2010. hit rate 0.036% among 280,000; active means well fitted inhibition curve with a large enough effect in the signal ratio, with a control signal flat, not every such curve was filed as active; inconclusive means small, poorly fitted or top-dose-only effect, or effect the other way, or a change in a side signal; inactive means no such curve, though single readings can be large or run the other way; the % refers to the signal ratio
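TR-FRET between His-tagged MBNL1 and biotin-(CUG)12 RNA, detected with Tb anti-His antibody (0.055 ng/ul) and streptavidin-XL665 (5 nM), 60 min at room temperature. Compounds titrated 92 nM to 58 uM; 665/545 nm ratio normalized to buffer and complex controls.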
Apoferritin bind – qHTS Assay for Identification of Novel General Anesthetics | apoferritin/1-aminoanthracene competitive binding, fluorescence | AID 485281, 2010 | Ferritin light chain (Equus caballus), P02791 | hit rate 0.074% among 350,000 | Potency, µM (titrated, usually from 77.5 µM), without a hit: at the highest dose activity change, negative = displacement, hits mostly inhibitors; further: nearly all actives have a fitted effect of over 20% in size
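In PBS, apoferritin at 10 uM is loaded with 1-AMA from a 50% saturated solution. After 10 min of compound exposure at ambient temperature, reduced 535 nm fluorescence indicates probe displacement.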
B2AR arrestin – qHTS assay of beta-arrestin-biased ligands of beta2-adrenergic receptor. Beta-2 adrenergic receptor (Homo sapiens), P07550. beta-arrestin recruitment to beta2AR, cell-based reporter. Potency, µM (doses to about 46.1 µM), inactives show at the top dose activation, most hits filed as activators. hit rate 0.02% among 330,000;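 further: 0% = DMSO controls and full agonism = EC100 isoproterenol or metaproterenol; nearly all actives have a fitted effect of over 65% in size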
* marks the source's active call; other numbers are inactive results. An excerpt weighted towards active compounds, which were near 0.35% of everything screened. Unless noted, the call rests on the fitted dose curve; in most records, active means well fitted curve in the direction sought with a large enough effect; inconclusive means small, poorly fitted or top-dose-only effect, or another doubt; inactive means no such curve, though single readings can be large; an effect the other way counts as inactive or inconclusive. Unless noted, on the % scale 0 is the no-effect control and ±100 the full control effect; potency means the concentration at half of the fitted maximal effect.

O=C(O)c1cc(N/N=C/c2ccc(-c3ccccc3)cc2)ccc1Cl was read as GLS inh inconclusive, Chronic BCR inh inconclusive, MBNL1 CUG block inconclusive, Apoferritin bind 6% and B2AR arrestin -1%.
CC(=O)Nc1nc2ccc(-c3nc4ccccc4o3)cc2s1 was read as GLS inh 5%, Chronic BCR inh 15µM*, MBNL1 CUG block 12%, Apoferritin bind -9% and B2AR arrestin 0%.
Cc1cc(C)cc(NCc2cc3c(cc2[N+](=O)[O-])OCO3)c1 was read as GLS inh 11%, Chronic BCR inh 2%, MBNL1 CUG block inconclusive, Apoferritin bind 16µM* and B2AR arrestin 1%.
CC1(OC(=O)c2cccs2)C(=O)C=C2C=C3CCCN3C=C2C1=O (stereo unspecified) was read as GLS inh 16µM*, Chronic BCR inh 6%, MBNL1 CUG block inconclusive, Apoferritin bind -3% and B2AR arrestin 0%.
`CN(CC1(C)CCCO1)S(=O)(=O)c1ccc(Cl)c(S(N)(=O)=O)c1` (stereo unspecified) gave GLS inh -2%.
For CCCC[C@H](NC(=O)[C@H](CC(C)C)NC(=O)[C@@H](Cc1c[nH]c2ccccc12)NC(=O)[C@H](Cc1ccccc1)NC(=O)[C@@H](Cc1c[nH]c2ccccc12)NC(=O)[C@H](CC(N)=O)NC(=O)[C@@H](Cc1c(Cl)cccc1Cl)NC(=O)[C@@H]1CCCN1C(=O)[C@H](Cc1ccccn1)NC(=O)[C@@H]1CCCN1C(=O)[C@H](N)CCCCNC(=O)c1cccnc1)C(N)=O the results were Apoferritin bind -20%.
`COc1cccc(-c2nc(CS(=O)CC(=O)NCc3ccccc3Cl)c(C)o2)c1` (stereo unspecified) gave GLS inh 0%, Chronic BCR inh -20%, MBNL1 CUG block -10%, Apoferritin bind 28µM* and B2AR arrestin 3%.
`CN1[C@@H]2CC[C@@H]1CC(OC(=O)[C@H](CO)c1ccccc1)C2` (stereo partly specified) gave GLS inh -9% and Apoferritin bind -8%.
CCC(=O)NC(c1cccs1)c1ccc2cccnc2c1O (stereo unspecified) was read as GLS inh 0%, Chronic BCR inh -16%, MBNL1 CUG block 36%, Apoferritin bind -1% and B2AR arrestin 13µM*.
Screening Cc1ccc(NC(=O)Cn2c(=O)n(CCC(=O)NCc3ccccc3Cl)c(=O)c3ccccc32)c(C)c1 returned GLS inh 2% and Apoferritin bind -9%.
OCc1ccccc1CNCc1ccccc1 was read as GLS inh -1%, Chronic BCR inh -1%, MBNL1 CUG block 6%, Apoferritin bind -10% and B2AR arrestin 0%.
Screening COC(=O)c1cccc(-n2sc3ccccc3c2=O)c1 returned GLS inh 11µM*, Chronic BCR inh inconclusive and B2AR arrestin -1%.
Cc1ccc(-c2ccc(/C=N/NC(=O)CN3CCCC3)o2)cc1Cl was read as GLS inh 2%, Chronic BCR inh 13%, MBNL1 CUG block inconclusive, Apoferritin bind 18µM* and B2AR arrestin 0%.
Screening O=c1[nH]c2ccccc2c(O)c1O returned GLS inh 5.6µM*, Chronic BCR inh inconclusive, MBNL1 CUG block -13%, Apoferritin bind -3% and B2AR arrestin 11%.
Screening CC(C)(C)c1ccc(/C=N/NC(=S)Nc2cccnc2)cc1 returned Chronic BCR inh -17%, MBNL1 CUG block -11%, Apoferritin bind inconclusive and B2AR arrestin 0%.
`COc1cc(C2Nc3ccc4ccccc4c3C3=C2C(=O)CC(C)(C)C3)ccc1OCC(=O)O` (stereo unspecified) gave GLS inh 18%, Chronic BCR inh 2%, MBNL1 CUG block 26%, Apoferritin bind 396% and B2AR arrestin -1%.
For Oc1ccc(/C=N/NC(=S)Nc2cccnc2)cc1O the results were GLS inh 5µM*, Chronic BCR inh inconclusive, Apoferritin bind -7% and B2AR arrestin 0%.
Screening COc1ccc(C2CC(=O)c3c([nH]c(C(=O)OC4CCCCCC4)c3C)C2)cc1OC (stereo unspecified) returned GLS inh 1% and Apoferritin bind -15%.
O=C(Oc1c(Cl)cc(Cl)c2cccnc12)c1cccs1 was read as GLS inh 8%, Chronic BCR inh 23µM*, MBNL1 CUG block -4%, Apoferritin bind inconclusive and B2AR arrestin inconclusive.
CCOc1cccc(N)c1 was read as GLS inh -7%, Chronic BCR inh inconclusive and B2AR arrestin 16µM*.
For O=C(O)CC(C(=O)O)N1C(=O)/C(=C/C=C/c2ccco2)SC1=S (stereo unspecified) the results were GLS inh 2.8µM*, Chronic BCR inh -1%, MBNL1 CUG block inconclusive, Apoferritin bind 5% and B2AR arrestin -1%.
`COc1ccc(CNCc2cc3c(cc2[N+](=O)[O-])OCO3)cc1` gave GLS inh -21%, Chronic BCR inh -3%, MBNL1 CUG block inconclusive, Apoferritin bind -9% and B2AR arrestin 0%.
CCc1nnc(SCc2nc(-c3ccccc3)oc2C)c2cc3sccc3n12 was read as GLS inh 10% and Apoferritin bind -10%.
Screening O=C(O)[C@@]1(CCCCCCOc2ccc(Cl)cc2)CO1 returned Apoferritin bind 6%.
Screening CCOC(=O)CSC1=Nc2ccccc2C2=NC(CC(=O)NCc3ccc(OC)cc3)C(=O)N12 (stereo unspecified) returned GLS inh 2.2µM*, Chronic BCR inh 7%, MBNL1 CUG block 0%, Apoferritin bind 3% and B2AR arrestin 0%.
`CC1=CC(C)(C)N(S(=O)(=O)c2ccc(C)cc2)c2ccccc21` gave GLS inh -9%, Chronic BCR inh 23µM*, MBNL1 CUG block -8%, Apoferritin bind 45% and B2AR arrestin 0%.
O=C(O)C1Nc2c(cccc2C(F)(F)F)C2C=CCC12 (stereo unspecified) was read as Chronic BCR inh 7%, MBNL1 CUG block 18%, Apoferritin bind -14% and B2AR arrestin 0%.
Screening O=C(NNc1ccc(-c2csnn2)cc1)c1cc(Cl)cc(Cl)c1 returned GLS inh inconclusive, Chronic BCR inh -6%, MBNL1 CUG block -7%, Apoferritin bind -1% and B2AR arrestin -1%.
`CCCCC1C(=O)CC[C@H]2[C@@H]1CC(=O)[C@@H]2C/C=C\CCCC(=O)O` (stereo partly specified) gave GLS inh -3%, Chronic BCR inh 21µM*, MBNL1 CUG block -14%, Apoferritin bind -3% and B2AR arrestin -1%.
`O=C1CCCC(=NCc2ccco2)C1` gave GLS inh -1%, Chronic BCR inh 0%, MBNL1 CUG block -1%, Apoferritin bind -2% and B2AR arrestin -1%.
`CCN(CC)c1ccc(N=Nc2ccc(S(=O)(=O)N(C)C)cc2)c(S(=O)(=O)NCC[n+]2ccccc2)c1` gave GLS inh -7%.
